This is one part of the list. Activity calls are given as the source filed them. Cut-off read from the data, not from the text of the source: active = activation above about 17%; inactive = the rest.
What follows are compounds tested against 5-hydroxytryptamine receptor 5A (Homo sapiens) (UniProt P47898) (assay: activation of human 5-HT5A receptor – cell-based, luminescence, confirmation (AID 504915;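 note: 0% = cells with vehicle only and 100% = full reference agonist response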)). Conditions: HTR5A agonist cell assay, at 9.3 µM, hits give high values.
Chain of 5-hydroxytryptamine receptor 5A (Homo sapiens) (P47898 whole entry, looked up): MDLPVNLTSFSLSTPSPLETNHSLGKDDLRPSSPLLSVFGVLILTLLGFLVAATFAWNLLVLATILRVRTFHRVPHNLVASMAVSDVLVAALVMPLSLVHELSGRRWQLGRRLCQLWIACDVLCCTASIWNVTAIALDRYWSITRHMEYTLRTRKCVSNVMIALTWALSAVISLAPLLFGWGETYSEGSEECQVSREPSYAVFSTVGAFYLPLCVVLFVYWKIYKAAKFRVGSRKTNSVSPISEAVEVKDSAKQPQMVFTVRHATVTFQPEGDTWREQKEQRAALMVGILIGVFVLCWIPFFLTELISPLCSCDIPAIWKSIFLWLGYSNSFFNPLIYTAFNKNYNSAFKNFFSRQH

SMILES	activation
COc1cc2c(-c3ccc4c(c3)OCO4)c(-c3ccsc3)oc(=O)c2cc1OC	-0.88% (inactive)
COc1ccc(-c2ocnc2C(=O)Nc2ccc3c(c2)CCC3)cc1	-0.96% (inactive)
C/C(=N\NC(=O)CNc1cccc2ccccc12)c1ccc(Br)s1	1.77% (inactive)
CC1(C)C2CCC1(CS(=O)(=O)NCCc1c[nH]c3ccccc13)C(=O)C2 (stereo not given)	35.4% (active)
CN1c2ccc(C=O)c3c(C=O)ccc(c23)N(C)C1(C)C	-0.75% (inactive)
COc1ccc(C(=O)O/N=C(\N)Cc2ccc(Cl)cc2Cl)cc1OC	10.9% (inactive)
O=C(CC1Nc2ccccc2NC1=O)Nc1ccccc1 (stereo not given)	3.07% (inactive)
CNC(=S)N/N=C/c1ccc(OCc2ccccc2)c(Br)c1	0.4% (inactive)
CC(NC(=O)c1cc(-c2ccccc2)on1)c1ccccc1 (stereo not given)	-0.01% (inactive)
COc1ccc(S(=O)(=O)N2CCN(CC(=O)N3c4ccccc4CC3C)CC2)cc1OC (stereo not given)	5.85% (inactive)
CCOc1ccc(NC(=O)Nc2cc(C)on2)cc1	-2.78% (inactive)
Cc1ccc(CN2CCN(Cc3ccc(OCCO)cc3)CC2CCO)o1 (stereo not given)	2.89% (inactive)
COc1c(Cl)cc(C(=O)Nc2ccc(Cl)cn2)cc1Cl	4.5% (inactive)
COc1ccc2[nH]cc(CCN3C(=O)c4ccc(C(=O)O)cc4C3=O)c2c1	-2.36% (inactive)
CNc1nnc(-c2ccco2)s1	0.94% (inactive)
Cc1c(C(=O)OCC(=O)N2CCCC2=O)oc2ccccc12	3.43% (inactive)
COc1ccc(/C=C(\C#N)c2c[nH]c3ccccc23)cc1	0.48% (inactive)
c1cc(-c2nn[nH]n2)ccc1CN1CCCCC1	-1.04% (inactive)
O=C(Nc1ccc(C(=O)N2CCOCC2)cc1)Nc1cccc(C(F)(F)F)c1	43.1% (active)
Cc1cccc2sc(N(CCCN(C)C)C(=O)CCS(=O)(=O)c3ccccc3)nc12	5.39% (inactive)
CN(c1ccccc1)S(=O)(=O)c1cc(C(=O)N2CCN(c3ncccn3)CC2)ccc1Cl	-3.34% (inactive)
Cc1oc2c(F)c(F)c(F)c(F)c2c1S(=O)(=O)Nc1cccc(C(F)(F)F)c1	-4.5% (inactive)
Cc1ccc(CCC(=O)Nc2ncc(Cc3cc(Cl)ccc3Cl)s2)o1	29.1% (active)
O=C(CNCc1ccco1)Nc1cc(S(=O)(=O)N2CCOCC2)ccc1N1CCCC1	-0.44% (inactive)
CCCOc1ccc(C(=O)C(CCC(CNCC)C(=O)c2ccc(OCCC)cc2)CNCC)cc1 (stereo not given)	-4.56% (inactive)
